Shown are actives, neighbours in structure and some others; about 2.9% of the full set was active somewhere.
Rtt109 HAT inh: inhibitors of Candida albicans Rtt109/Vps75 histone acetyltransferase | inhibition, % at 34.9 µM | actives 0.16% (n = 330,000) | purified Rtt109/Vps75, ThioGlo CoA-SH fluorescence, 4 h | Q5AAJ8;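 active means inhibition of at least 50% in every replicate; inconclusive means best replicate reaches 50% inhibition but some replicates fall short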
DAGLB inhibitor: blocks human DAGLB lipase activity | HEK293T DAGLB membrane lysate, EnzChek fluorogenic substrate | actives 0.059% (n = 340,000) | AID 504411 | inhibition, % at 5.17 µM | Q8NCG7; in the data active means inhibition above about 34%;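 further: 0% = enzyme with vehicle and 100% = wells lacking enzyme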
ABHD5-PLIN5 inh: blocks binding of human ABHD5 to perilipin-5 | Split G. princeps luciferase complementation, luminescence, 4 h | inhibition, % at 4 µM | actives 0.78% (n = 360,000) | AID 602281;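 active means inhibition above the mean inhibition across every tested compound plus 3 SD, cut at about 22% in these data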;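 further: 0% = DMSO only wells and the 100% control is not disclosed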
HGIII-sPLA2 inh: Blocks human group III sPLA2 activity; Q9NZ20; QFRET BODIPY PC-A2 liposome hydrolysis, fluorescence; actives 0.56% (n = 370,000); inhibition, % at 12.2 µM;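 active means inhibition above mean plus 3 SD of compounds lying within the high and low control bounds, cut at about 19% in these data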;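 further: 0% = median of test compound wells and 100% = no enzyme DMSO wells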
Target sequence (Q9NZ20 whole entry, looked up): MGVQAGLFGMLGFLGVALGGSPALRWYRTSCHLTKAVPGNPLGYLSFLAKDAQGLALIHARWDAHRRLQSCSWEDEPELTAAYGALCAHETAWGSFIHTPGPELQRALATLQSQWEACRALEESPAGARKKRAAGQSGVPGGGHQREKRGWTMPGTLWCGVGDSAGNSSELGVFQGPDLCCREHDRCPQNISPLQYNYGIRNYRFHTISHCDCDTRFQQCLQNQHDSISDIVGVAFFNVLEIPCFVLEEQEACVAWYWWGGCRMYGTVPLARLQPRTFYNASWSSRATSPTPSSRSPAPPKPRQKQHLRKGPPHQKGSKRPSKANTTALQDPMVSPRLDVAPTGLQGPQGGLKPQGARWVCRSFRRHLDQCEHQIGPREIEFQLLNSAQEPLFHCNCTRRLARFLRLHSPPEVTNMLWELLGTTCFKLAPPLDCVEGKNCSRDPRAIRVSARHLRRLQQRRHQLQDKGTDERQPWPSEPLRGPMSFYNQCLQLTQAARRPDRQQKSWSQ
Myeloid diff MLP: myeloid differentiation induction | ER-HoxA9 myeloid progenitors, lysozyme-GFP differentiation, flow cytometry | calls only at 10 µM | actives 1% (n = 360,000) | AID 624256;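 active means normalized GFP-positive differentiation at or above the plate's own cutoff, the solvent-only control mean plus 3 SD; inconclusive means no clear call, values can overlap the other calls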;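 further: cells exposed to compound for four days before flow analysis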
Cardio protect: protects H9c2 cardiomyocytes from peroxide injury | H2O2 injury protection, ATPLite, 2 h | protection from H2O2 cell death, % at 20 µM | actives 0.63% (n = 360,000) | AID 588492;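 active means compounds giving at least 50% protection of heart cells from peroxide-induced death in the single-dose screen, raw or plate-pattern-corrected value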;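 further: 0% = DMSO wells with peroxide and 100% = DMSO wells without peroxide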
Starred values were filed as active, the others as inactive; i = inactive; ? = inconclusive; . = not tested or not shown; + = active, no number.

SMILES	Rtt109 HAT inh	DAGLB inhibitor	ABHD5-PLIN5 inh	HGIII-sPLA2 inh	Myeloid diff MLP	Cardio protect
CCOc1ccc(NC(=S)NC(=O)c2c(Br)cnn2C)c([N+](=O)[O-])c1	-2	2	-2	4	i	-26
COc1ccc(-c2sc3cc4c(cc3c2-c2ccc(OCCN3CCCCC3)cc2)OCO4)cc1	-6	-1	-5	.	+	-21
N=c1c(C(=O)NC2CCCCC2)cc2c(=O)n3ccccc3nc2n1Cc1cccnc1	-76	-1	2	3	+	4
O=C(CN1C(=O)CSc2ccccc21)Nc1ccccc1C(=O)N1CCOCC1	-9	-1	-5	1	i	10
Cc1cccc(NC(c2ccc(O)cc2)c2ccc3ccc(C)nc3c2O)n1 (centres undefined)	-2	4	6	-8	i	92*
CC(C)Cc1nnc(NC(=O)C2CC(=O)N(Cc3ccccc3)C2)s1 (centres undefined)	20	3	-2	1	i	3
O=C(/C=C/c1ccc(Cl)c([N+](=O)[O-])c1)Nc1cccc(NC(=O)c2ccco2)c1	5	0	5	-18	i	88*
CN(C)c1ccc(-c2ccnc3c2CC(C)(C(=O)NCc2ccccc2)O3)cc1 (centres undefined)	.	.	5	4	+	-2
Cc1ccc(Nc2nc(N)[nH]c(=O)c2N=O)cc1	-2	5	3	4	i	52*
O=C(c1nn2c(C(F)(F)F)cc(-c3cccs3)nc2c1Cl)N1CCCc2ccccc21	0	-16	-7	4	+	-5
Oc1ccc(N=Nc2cccc(Cl)c2)cc1C=Nc1ccc(N2CCOCC2)cc1	-25	8	-9	-4	i	66*
CSc1ccc(CN(C)C(=O)c2cc(=O)c3ccccc3o2)cc1	4	-4	7	-3	+	-2
COCC(=O)N/N=C/c1c(C)[nH]n(-c2ccccc2)c1=O	-2	.	-19	0	i	6
CC1(c2nnnn2-c2ccc3c(c2)OCCO3)CCC(=O)N1CC(F)(F)F (centres undefined)	.	.	1	-1	i	.
Cc1[nH]n(-c2ccccc2)c(=O)c1/C=N/NC(=O)COc1ccccc1[N+](=O)[O-]	.	4	-10	-6	i	62*
O=C(CNC(=S)N(CCCN1CCOCC1)Cc1cccs1)NCCCN1CCOCC1	13	0	-4	0	i	4
CC(=O)OCCCNc1cc(Sc2ccc(Cl)cc2)c2nonc2c1[N+](=O)[O-]	10	1	-1	0	?	-8
Cc1nc2c(=O)[nH]c(=S)n(C)c2nc1C	2	-2	-6	21*	i	-2
NS(=O)(=O)c1ccc(CCNC(=O)c2ccc(C#CC3(O)CCCCC3)cc2)cc1	-3	3	2	-15	i	71*
COc1cc(N=c2ssnc2Cl)cc(OC)c1	1	-5	-2	12	i	-1
C/C(=N\OCC(=O)N/N=C/c1ccc(C)cc1O)c1cccs1	13	-3	-1	-13	i	64*
O=C(c1n[nH]c(=O)c2ccccc12)N1CCN(Cc2ccc3c(c2)OCO3)CC1	12	4	4	5	i	8
Oc1ccc(Cl)cc1C=Nc1ccc(Br)cc1	-3	-4	-1	1	i	50*
Cc1nnc(C)n1/N=C/c1cc(Br)ccc1O	-17	2	-1	4	.	66*
O=C(O)c1ccc(/C=C(\c2nc3ccccc3[nH]2)c2nc3ccccc3s2)cc1	7	2	2	-11	i	8
SMILES	Rtt109 HAT inh	DAGLB inhibitor	ABHD5-PLIN5 inh	HGIII-sPLA2 inh	Myeloid diff MLP	Cardio protect
CCOC(=O)C1=C(C)NC(C)=C(C(=O)OCC)C1c1cccc([N+](=O)[O-])c1	.	-7	-7	-1	i	-8
O=C1CCSc2c1ccc1ccccc21	9	-8	1	10	+	-1
CC(C)N1C(=O)S/C(=C/c2cccnc2)C1=O	0	-2	10	0	i	3
O=C(CCN1C(=O)/C(=C\c2ccccc2)SC1=S)NNC(=O)c1cccnc1	5	1	4	0	i	-26
CC(=O)c1cn(CCOc2ccccc2C)c2ccccc12	-14	-3	-8	-11	i	-18
COc1cc(OC)c(CN2CCc3c([nH]c4ccccc34)C2)cc1Br	6	-5	3	-9	+	0
CC(=O)Nc1ccc(-c2ccnc3c2CC(C(=O)NCc2cccc(Cl)c2)O3)cc1 (centres undefined)	.	.	3	-15	?	16
COc1ccc(-c2cc(C(=O)NC(C)c3ccccn3)c3ccccc3n2)cc1OC (centres undefined)	-9	1	0	3	i	55*
CC(=O)Nc1sc(N/N=C\c2ccc(O)cc2)nc1-c1cccs1	13	-1	-4	3	i	8
CC1CCc2sc(C(=O)NN=C3CCC(c4ccccc4)CC3)cc2C1 (centres undefined)	-4	-14	-8	0	+	7
Cc1ccc(C(c2nnnn2CC2CCCO2)N2CCN(c3cccc(C)c3C)CC2)cc1 (centres undefined)	3	-14	3	-6	i	-13
CCOC(=O)c1cccc(NC(=O)CSc2nc3ccccc3c(=O)n2CC)c1	10	-1	5	1	i	9
COc1cc(SC#N)ccc1N=Cc1c(C)[nH]n(-c2ccc(C)c(C)c2)c1=O	56*	-2	8	1	i	-11
CC1Cc2ccccc2N1C(=O)COC(=O)c1ccc(O)cc1 (centres undefined)	52*	2	-1	-2	i	-3
COc1cccc(CNC(=O)c2ccc(NC(=O)CC3SC(N4CCCC4)=NC3=O)cc2)c1 (centres undefined)	0	0	4	1	i	-3
CCOC(=O)c1c(C)[nH]c(C(=O)N/N=C/c2cccc(OC)c2)c1C	2	-37	0	-5	i	9
COc1cc(-c2ccc(NC(=O)CN3CCC(C)CC3)c(OC)c2)ccc1NC(=O)CN1CCC(C)CC1	8	0	-3	-3	i	-7
O=C(Cn1cnc([N+](=O)[O-])n1)N/N=C/c1ccccc1O	-4	-2	2	-2	i	64*
O/C(=C\c1nc2ccccc2nc1/C=C(\O)c1ccccc1)c1ccccc1	-3	4	5	.	+	-15
